Source: article PMC5540273 (PLoS ONE, 2017)

Each molecule was assayed on ROCK1. Conditions: concentration: 1 μM,replicates: in singlicate; n = 1.
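Note: KINOMEscan kinase panel screen.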

Compound	%Inh [%]
CS(=O)(=O)Nc1ccc(-c2ccnc3[nH]ccc23)cc1 [GSK993273]	98.5
O=C(Nc1n[nH]c2cc(-c3ccco3)ccc12)C1CC1 [SB-737447]	0
OCCn1cc(-c2cnc3nnn(Cc4ccc5ncccc5c4)c3n2)cn1	0
Cc1ccc(Nc2ccnc(Nc3ccc4c(c3)CS(=O)(=O)C4)n2)cc1O.Cl [GW579362]	48
Cn1ccc2ncnc(Oc3ccc(NC(=O)Nc4cccc(C(F)(F)F)c4)c(F)c3)c21	0
CCOC(=O)N1CCC(n2cnc(-c3ccc(F)cc3)c2-c2ccnc(N)n2)CC1 [SB-219952]	45
CCn1c(-c2nonc2N)nc2cncc(Br)c21 [SB-738004]	99.7
Cl.c1ccc(Oc2ccc(Nc3ccnc4cc(-c5ccc(CN6CCNCC6)o5)ccc34)cc2)nc1 [GW567142]	5
COc1cccc(C2=C(Nc3cccc(Cl)c3)C(=O)NC2=O)c1 [SB-341556]	0
CS(=O)c1ccc(-c2coc3ccc(-c4n[nH]c(=O)o4)cc23)cc1 (centres unmarked)	32
COC(=O)Nc1nc2cc(Oc3ccc(NC(=O)Nc4cc(C(F)(F)F)ccc4Cl)cc3)ccc2[nH]1.Cl [GW697465]	26
Cn1cc(-c2cccc3c(N)c(C(N)=O)nnc23)cn1	11
C[C@@H]1CCN(C(=O)N2CCCC2)C[C@@H]1N(C)c1ncnc2[nH]ccc12	43
Cc1ccc2c(-c3ccnc(Nc4ccc(C(F)(F)F)cc4)n3)cnn2n1 [GW819776]	54
C[C@@H](Oc1cc(-n2cnc3cc(-c4ccncc4)ccc32)sc1C(N)=O)c1ccccc1Cl [GSK479719]	3
CCNCC(Cc1ccccc1)NC(=O)c1cc(Br)c(-c2ccnc3[nH]ccc23)s1.Cl.Cl (centres unmarked) [GSK1383280]	99.8
Cc1nnc(-c2ccc3occ(-c4ccc(S(C)=O)cc4)c3n2)o1 (centres unmarked)	0
COc1cc2nccc(Nc3ccc(Oc4ccccc4)cc3)c2cc1OC.Cl [GI261656]	16
COc1cccc(OC)c1C(=O)Nc1cccc(-c2nn3ccccc3c2-c2ccnc(Nc3cccc(F)c3)n2)c1 [GSK361065]	0
COc1cc(Nc2nccc(N3CCC(NC(=O)c4cccc(C#N)c4)C3)n2)cc(OC)c1OC (centres unmarked) [GSK1379751]	10
O=C(Nc1cccc(C(F)(F)F)c1)c1cccc(Oc2ccc3nccn3n2)c1	33
CC(C)c1nc(-c2cccc(NS(=O)(=O)c3ccccc3)c2)c(-c2ccnc(Nc3ccc4c(c3)CN(C)CC4)n2)s1 [GSK1649598]	0
CN1CCN(CCCNc2nccc(-c3c(-c4ccc(F)cc4)nn4cc(C(N)=O)ccc34)n2)CC1 [GW622475]	0
CC(=O)c1c(-c2ccncc2)[nH]c(-c2ccncc2)c1C [GW493036]	46
COC(=O)c1cccc(NC(=O)NC2CCN(c3ccnc(NCc4ccc(F)cc4)n3)CC2)c1 [GSK1379860]	25

What follows are molecules tested on ROCK2. Conditions: concentration: 1 μM,replicates: in singlicate; n = 1.

Compound	%Inh [%]
Cn1ccc2ncnc(Oc3ccc(NC(=O)Nc4ccnc(C(F)(F)F)c4)c(Cl)c3)c21	0
Cc1ccc(CC(=O)N2CCc3cc(-c4cn(C)c5ncnc(N)c45)ccc32)cc1 [GSK2634758]	21
CS(=O)(=O)c1cccc(CNc2nc(Nc3ccc4c(c3)[C@@H]3C[C@@H]4CNC3=O)ncc2C(F)(F)F)c1	0
CNC(=O)c1ccccc1Nc1nc(Nc2cccc(CS(C)(=O)=O)c2)ncc1C.O=CO [GSK1520489]	75
Cn1ccc2ncnc(Oc3ccc(NC(=O)Nc4cccc(C(F)(F)F)c4)c(Cl)c3)c21	26
CN1CCN(CCNc2nc3cc(Oc4ccc(NC(=O)Nc5cc(C(F)(F)F)ccc5F)cc4)ccc3[nH]2)CC1.Cl.Cl [GW768504]	0
O=C(NCC1CC1)c1ccc(-c2cc(C(=O)NC3CC3)ccc2F)cc1 [GW810445]	9
N#Cc1cccc(C(=O)NC2CCN(c3ccnc(Nc4ccc(F)cc4)n3)C2)c1 (centres unmarked) [GSK1379708]	0
FC(F)(F)c1cc(Br)cc(Nc2nccc(-c3cnn4ncccc34)n2)c1 [GW810578]	23
Cc1ccn2nc(-c3ccc(F)cc3)c(-c3ccncc3)c2c1.Cl [GW457859]	20
C[C@@H](Oc1cc(-n2cnc3cc(-c4cnn(C)c4)ccc32)sc1C(N)=O)c1ccccc1Cl [GSK580432]	11
Cn1ccc2ncnc(Oc3ccc(NC(=O)Nc4cncc(C(F)(F)F)c4)c(Cl)c3)c21	0
CS(=O)(=O)Nc1ccc(-c2ccnc3[nH]ccc23)cc1 [GSK993273]	98.4
O=C(Nc1n[nH]c2cc(-c3ccco3)ccc12)C1CC1 [SB-737447]	0
OCCn1cc(-c2cnc3nnn(Cc4ccc5ncccc5c4)c3n2)cn1	0
Cc1ccc(Nc2ccnc(Nc3ccc4c(c3)CS(=O)(=O)C4)n2)cc1O.Cl [GW579362]	50
Cn1ccc2ncnc(Oc3ccc(NC(=O)Nc4cccc(C(F)(F)F)c4)c(F)c3)c21	0
CCOC(=O)N1CCC(n2cnc(-c3ccc(F)cc3)c2-c2ccnc(N)n2)CC1 [SB-219952]	12
CCn1c(-c2nonc2N)nc2cncc(Br)c21 [SB-738004]	99.6

Compound	%Inh [%]
Cl.c1ccc(Oc2ccc(Nc3ccnc4cc(-c5ccc(CN6CCNCC6)o5)ccc34)cc2)nc1 [GW567142]	32
COc1cccc(C2=C(Nc3cccc(Cl)c3)C(=O)NC2=O)c1 [SB-341556]	0
CS(=O)c1ccc(-c2coc3ccc(-c4n[nH]c(=O)o4)cc23)cc1 (centres unmarked)	0
COC(=O)Nc1nc2cc(Oc3ccc(NC(=O)Nc4cc(C(F)(F)F)ccc4Cl)cc3)ccc2[nH]1.Cl [GW697465]	24
Cn1cc(-c2cccc3c(N)c(C(N)=O)nnc23)cn1	20
C[C@@H]1CCN(C(=O)N2CCCC2)C[C@@H]1N(C)c1ncnc2[nH]ccc12	67
Cc1ccc2c(-c3ccnc(Nc4ccc(C(F)(F)F)cc4)n3)cnn2n1 [GW819776]	0
C[C@@H](Oc1cc(-n2cnc3cc(-c4ccncc4)ccc32)sc1C(N)=O)c1ccccc1Cl [GSK479719]	49
CCNCC(Cc1ccccc1)NC(=O)c1cc(Br)c(-c2ccnc3[nH]ccc23)s1.Cl.Cl (centres unmarked) [GSK1383280]	99.6
Cc1nnc(-c2ccc3occ(-c4ccc(S(C)=O)cc4)c3n2)o1 (centres unmarked)	0
COc1cc2nccc(Nc3ccc(Oc4ccccc4)cc3)c2cc1OC.Cl [GI261656]	29
COc1cccc(OC)c1C(=O)Nc1cccc(-c2nn3ccccc3c2-c2ccnc(Nc3cccc(F)c3)n2)c1 [GSK361065]	14
COc1cc(Nc2nccc(N3CCC(NC(=O)c4cccc(C#N)c4)C3)n2)cc(OC)c1OC (centres unmarked) [GSK1379751]	35
O=C(Nc1cccc(C(F)(F)F)c1)c1cccc(Oc2ccc3nccn3n2)c1	22
CC(C)c1nc(-c2cccc(NS(=O)(=O)c3ccccc3)c2)c(-c2ccnc(Nc3ccc4c(c3)CN(C)CC4)n2)s1 [GSK1649598]	0
CN1CCN(CCCNc2nccc(-c3c(-c4ccc(F)cc4)nn4cc(C(N)=O)ccc34)n2)CC1 [GW622475]	20
CC(=O)c1c(-c2ccncc2)[nH]c(-c2ccncc2)c1C [GW493036]	27
COC(=O)c1cccc(NC(=O)NC2CCN(c3ccnc(NCc4ccc(F)cc4)n3)CC2)c1 [GSK1379860]	19
